# Bioassay records from PubChem BioAssay.
# Only some compounds are listed: those with a hit (about 3.9% of all), similar ones and a draw of the others.
# USP2a block: USP2a (human) protease inhibition. USP2 core, Ub-CHOP2 coupled fluorogenic reporter, 485/531. O75604. AID 463254. 330,000 compounds, 0.01% hits. Potency, µM (doses to about 38.3 µM), without a hit: at the highest dose activity change, negative = inhibition, hits mostly inhibitors;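 further: potency means the concentration at half of the fitted maximal effect; plate controls were DMSO wells for no effect and full inhibition by NEM control for full effect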
#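 Deubiquitinase activity read as fluorescence (485/531 nm) after Ub-CHOP2 cleavage activates the enterokinase reporter on its substrate; USP2 core 10nM, Ub-CHOP2 and substrate 25nM each, 30min compound preincubation then 60min RT; data normalized to NEM, curves fitted.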
# Eya2 inh: Eya2 (human) phosphatase inhibition; O00167; 330,000 compounds, 0.006% hits; Potency, µM (top dose mostly 76.9 µM), inactives show at the highest dose activity, negative = inhibition, most hits filed as inhibitors; recombinant Eya2, OMFP fluorescence dephosphorylation (OMFP is methylfluorescein phosphate); further: potency means the concentration at half of the fitted maximal effect; on the % scale 0 is the no-effect control and ±100 the full control effect
# Target sequence (O00167 whole entry, looked up): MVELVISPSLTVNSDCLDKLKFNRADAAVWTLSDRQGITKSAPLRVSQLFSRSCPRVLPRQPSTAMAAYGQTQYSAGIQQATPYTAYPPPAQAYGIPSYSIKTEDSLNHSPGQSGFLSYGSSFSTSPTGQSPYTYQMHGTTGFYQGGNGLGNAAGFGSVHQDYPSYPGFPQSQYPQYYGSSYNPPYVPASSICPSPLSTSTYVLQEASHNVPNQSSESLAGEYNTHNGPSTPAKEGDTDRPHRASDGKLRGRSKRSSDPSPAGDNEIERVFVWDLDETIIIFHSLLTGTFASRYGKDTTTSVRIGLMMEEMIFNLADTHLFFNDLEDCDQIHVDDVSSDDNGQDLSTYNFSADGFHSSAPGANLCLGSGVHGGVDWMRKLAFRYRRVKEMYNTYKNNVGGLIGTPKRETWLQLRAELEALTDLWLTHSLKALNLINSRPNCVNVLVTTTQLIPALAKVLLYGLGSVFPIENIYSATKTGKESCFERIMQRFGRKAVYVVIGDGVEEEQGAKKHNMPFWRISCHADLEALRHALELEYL
#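 Eya2 (0.2 uM) preincubated 10 min at ambient with compound, then OMFP substrate added at 50 uM; 10 min reaction in 50 mM HEPES pH 7.5, 50 mM NaCl, 5 uM MgCl2, 0.05% BSA, 1 mM DTT. Fluorescence read at Ex 485/Em 525 nm.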
# D1 antagonist: antagonists of human D1 dopamine receptor | 360,000 compounds, 3.2% hits | activity change, negative = inhibition, % at 10 µM | P21728 | AID 504652 | HEK293 TREx D1 cells, calcium flux, dopamine EC80; stronger effect = lower value; in the data active means activity change below about -30%; further: on the % scale 0 is the no-effect control and ±100 the full control effect
#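 Using tetracycline-induced force-coupled D1 Hek293 cells and a calcium dye, signals were followed for 180 s after compound, then for 180 s after EC80 dopamine, to detect inhibitors.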
# GALK inh: blocks human galactokinase activity. P51570. Purified GALK, Kinase-Glo residual ATP luminescence. Potency, µM (titrated, usually from 57.5 µM), inactives show at the highest dose activity change, negative = inhibition, usual class: inhibitors. 270,000 compounds, 0.007% hits. AID 1868; further: potency means the concentration at half of the fitted maximal effect; on the % scale 0 is the no-effect control and ±100 the full control effect
#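 GALK at 5 nM final was combined with compound, 35 uM ATP and 100 uM galactose in HEPES pH8.0 with MgCl2 and DTT. The reaction ran one hour at room temperature before luminescent ATP detection.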
# D1 ag: human D1 receptor agonism; HEK293 T-REx D1 cells, calcium flux, agonist mode; activation, % at 2 µM; 360,000 compounds, 1% hits; AID 504660; in the data active means activation above about 30%; further: 0% is about no effect
#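 Inducible HEK293 T-REx D1 cells, force-coupled to calcium signalling, were plated at 4000 cells/well with tetracycline and held overnight at 30 C. After no-wash calcium dye loading, compound-evoked calcium rise over 180 s flagged agonists.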
# D1 potentiator: human D1 dopamine receptor positive modulation; AID 504651; 360,000 compounds, 0.036% hits; potentiation, % at 10 µM; P21728; HEK293 TREx D1 cells, calcium flux, dopamine EC20 potentiation; in the data active means potentiation above about 30%; further: 0% is about no effect
# * hit, by the source's call; u = inconclusive; x = no result given; ! = a repeat was not active. Unless noted, the call rests on the fitted dose curve; in most records, active means well fitted inhibition curve with a large enough effect; inconclusive means small, poorly fitted or top-dose-only effect, or effect the other way; inactive means flat fitted curve, though single readings scatter.
SMILES,USP2a block,Eya2 inh,D1 antagonist,GALK inh,D1 ag,D1 potentiator
Cc1ccc(N2CC(c3nc(-c4ccc(Cl)cc4)no3)CC2=O)cc1F (configuration not stated),x,x,-10,x,7,-6
CCOC(=O)CC(/C(C)=N\O)c1ccccc1 (configuration not stated),0%,-4%,-75*,5%,1,1
COC(=O)c1nnn(CC(=O)NC(=O)Nc2cccc(C)c2C)c1C(=O)OC,-7%,-8%,-5,x,50*!,2
O=C(O)CSc1nnc(-c2ccc(O)cc2)o1,x,x,-3,x,0,-2
Cc1cc(C)n2nc(SCC(=O)N/N=C/c3cccc(Br)c3)nc2n1,x,x,1,3%,1,-5
CC(NC(=O)Nc1ccc([N+](=O)[O-])cc1)C(c1cccs1)N1CCCC1 (configuration not stated),2%,2%,159,2%,175*,17
COC(=O)c1c(NC(=O)CCCOc2ccc(C)cc2)sc2c1C(C(=O)OC)CC2 (configuration not stated),x,x,13,x,7,5
COc1ccccc1N1CC(C)(C)C(=O)N(C(=O)c2ccc(C)cc2)C1=S,2%,-5%,-45*,5%,5,-2
OC(c1cc(C(F)(F)F)nc2c(C(F)(F)F)cccc12)C1CCCCN1 (configuration not stated),2%,-4%,-10,x,160*,34*
O=C(COC(=O)c1cc(S(=O)(=O)N2CCOCC2)ccc1F)Nc1ccc(Cl)cn1,0%,8%,-6,x,1,-5
CCN(Cc1ccccc1)S(=O)(=O)c1ccc(F)c(C(=O)Nc2cc(C)ccc2OC)c1,x,x,-12,x,4,-2
O=C(Nc1ccc2c(c1)OCO2)Nc1ccc2c(c1)OCO2,6%,6%,2,1%,10,4
CC(C)Cc1ccc(S(=O)(=O)NCc2nc3cccnc3n2Cc2ccccc2)cc1,x,x,2,x,4,1
Cc1ccc(NC(=O)CCc2c(C)nc3cc(-c4ccccc4)nn3c2C)cc1F,x,x,0,x,2,1
CCc1ccc(C(=O)CSc2nc3ccccc3c(=O)[nH]2)cc1,-1%,-5%,4,4%,1,-4
O=C(Cn1c(=O)nc(-c2ccccc2)c2ccccc21)NCc1ccc(F)cc1,x,x,-2,x,7,-1
Clc1ccccc1Cn1nnc2c(NCCN3CCOCC3)ncnc21,0%,-2%,6,2%,-1,0
O=C(O)c1ccc(Cn2cnc3sc4c(c3c2=O)CCCC4)cc1,-1%,0%,-29,-2%,3,5
CCC(NC(=O)Nc1nnc(C(F)(F)F)s1)(C(F)(F)F)C(F)(F)F,-1%,-17%,-58*,-2%,31*,-11
O=C(NCCCN1CCCC1=O)c1cccc(Oc2ccccc2)c1,0%,2%,15,-2%,2,-4
C=C[C@@H]1c2ccccc2N(S(=O)(=O)c2ccc(C)cc2)[C@H](c2ccccc2C(F)(F)F)C1(C#N)C#N,2%,11%,28,x,0,2
O=C(CCNC(=O)c1ccc(Cl)cc1)Nc1ccc(F)cc1F,0%,2%,-47*,2%,2,2
COCCCn1c(=O)/c(=C\c2ccc(OC(F)F)c(OC)c2)s/c1=C(/C#N)C(N)=O,0%,-10%,-44*,-2%,2,-7
Brc1ccc(-c2csc(Nc3nc(-c4ccc(Br)cc4)cs3)n2)cc1,4%,-8%,-30*,-2%,1,-14
O=C(NCCCN1CCN(c2ccc(F)cc2)CC1)c1ccc2nc(Cc3ccccc3)oc2c1,x,x,-38*,x,26,-4
SMILES,USP2a block,Eya2 inh,D1 antagonist,GALK inh,D1 ag,D1 potentiator
Cc1cc(=O)oc(C)c1C(=O)OCC(=O)c1ccccc1,5%,6%,-2,5%,5,-2
O=C(CSc1nc(=O)n(Cc2ccncc2)c2c1CCC2)Nc1cccc(F)c1,x,x,x,x,-2,2
CCOc1ccc(OCC)c(NC(=O)C2CCN(c3nnc(-n4cccc4)s3)CC2)c1,x,x,-9,x,1,-4
O=C(O)CC/C(=C\c1ccc(N2CCOCC2)c([N+](=O)[O-])c1)c1nc2ccccc2s1,-7%,-3%,-77*,8%,0,-14
Cc1cccc(-c2nc3scc(CCNS(=O)(=O)c4ccc(Oc5ccccc5)cc4)n3n2)c1,x,x,x,x,5,-2
O=C(Nc1cccc([N+](=O)[O-])c1)Nc1ccc2c(c1)CCC2,-1%,2%,-64*,-3%,21,-4
O=S(=O)(c1ccc(Cl)cc1)N1CCN(c2nc(-c3ccc(Cl)cc3)nc3ccccc23)CC1,x,x,-36*,x,0,2
COc1ccccc1NC(=O)CCNC(=O)Cn1ccc2ccccc2c1=O,5%,-7%,-12,0%,1,-2
Cc1ccc(C)c(CN2CCC(CNC(=O)Nc3ccc(Br)cc3F)CC2)c1,2%,-12%,5,x,2,-2
COc1ccccc1CNc1ncc(-c2ccc(F)cc2)n1C,0%,4%,-62*,4%,6,-8
Cc1cccc(N(C)S(=O)(=O)c2c(C(=O)N3CCCCCC3)c(C)n(C)c2C)c1,x,x,12,x,-1,3
O=C(COc1ccccc1Cl)OCc1cc(=O)n2nc(-c3cccs3)sc2n1,x,x,3,x,15,-7
COc1cc(-c2noc(C)c2-c2ccc(N(C)C)nc2)cc(OC)c1OC,0%,-13%,-59*,x,89*,0
COc1ccc(-n2nc(C(=O)N3CCCC(C)C3)c3c4ccccc4n(C)c3c2=O)cc1 (configuration not stated),x,x,9,x,-1,2
CCC/C(O)=C1\C(=O)CC(C)(C)CC1=Nc1ccc(OC)cc1,-1%,-4%,-6,-1%,1,51*
COc1ccc(Cn2c(=O)c3cccnc3n(Cc3cccc(F)c3)c2=O)cc1,x,x,-16,x,7,-6
CCOc1ccc(C(=O)NCC(=O)NCC2CCCCC2)cc1OCC,-1%,12%,-34*,4%,1,2
O=C(Cc1ccccc1)Nn1c(O)c(/C=C2\C=Nc3ccccc32)sc1=S,-1%,29%,17,x,99*,5
O=c1c2ccccc2[nH]c(=S)n1CCCN1CCC(Cc2ccccc2)CC1,5%,13%,-31*,3%,0,-28
O=S(=O)(NCCCN1CCN(c2ccccc2F)CC1)c1cccc2cccnc12,0%,-1%,-73*,0%,3,-10
Cc1nc2nc(NC(=O)C(C)C)[nH]n2c(=O)c1Cc1ccccc1,x,x,-5,x,3,2
CN1/C(=C\C=C2/SC(=S)NC2=O)C(C)(C)c2ccccc21,u,u,-29,-1%,436*,12
CCN(CC)c1ccc(NC(=O)c2ccc3c(c2)OCO3)c(C)c1,1%,-9%,-41*,6%,4,-6
Cc1ccc2oc(C(=O)N(Cc3sccc3C)C3CCS(=O)(=O)C3)c(C)c2c1 (configuration not stated),x,x,6,x,11,2
